# Measurements from PubChem BioAssay (NCATS).
# Records with an inconclusive call do not appear. Entries that show only a call come without a potency. Activity calls are given as the source filed them. Calls follow the shape of the dose curve; as a rule, active = well fitted curve in the direction sought with a large enough effect; inconclusive = small, poorly fitted or top-dose-only effect, or another doubt; inactive = no such curve, though single readings can be large; an effect the other way counts as inactive or inconclusive.
# Key:
# [1] = Quantitative High-Throughput drug screen in 47 multiple myeloma cell lines against the NCATS MIPE library collection: EJM_DSMZ cell viability assay (AID 1918926; also: nearly all actives have a fitted effect of over 30% in size; also: potency is read from the fitted curve at half-maximal effect); conditions: EJM myeloma cell viability, CellTiter-Glo ATP, 48 h; series mostly up to 45.8 µM
# Procedure, shortened: (§1)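 Steps: seed 500 cells per well; pin-transfer MIPE 4.0 library; incubate 48 h at 37C, 5% CO2, humidified; add CellTiter-Glo, 5 min room temperature; read luminescence.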
# [2] = Quantitative High-Throughput drug screen in 47 multiple myeloma cell lines against the NCATS MIPE library collection: ARP1_JJKsccF8 cell viability assay (AID 1918928; also: nearly all actives have a fitted effect of over 40% in size; also: potency is read from the fitted curve at half-maximal effect); conditions: ARP1 myeloma cells viability, CellTiter-Glo ATP, 48 h; series mostly up to 45.8 µM
# Procedure, shortened: (§2)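 Viability screen: myeloma cells (500/well) incubated 48 h at 37 °C, humidified 5% CO2, with pinned library compounds; CellTiter-Glo added, luminescence read; DMSO wells set 100%, medium-only wells 0%.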
# [3] = Quantitative High-Throughput drug screen in 47 multiple myeloma cell lines against the NCATS MIPE library collection: KMM1_JCRB cell viability assay (AID 1918960); conditions: KMM1 myeloma viability, CellTiter-Glo ATP luminescence, 48 h; series mostly up to 45.8 µM; also: nearly all actives have a fitted effect of over 30% in size; also: potency is read from the fitted curve at half-maximal effect
# Procedure, shortened: as §2
# [4] = Quantitative High-Throughput drug screen in 47 multiple myeloma cell lines against the NCATS MIPE library collection: JJN3_DSMZ cell viability assay (AID 1918966; also: nearly all actives have a fitted effect of over 50% in size; also: potency is read from the fitted curve at half-maximal effect); conditions: JJN3 myeloma cells viability, CellTiter-Glo ATP, 48 h; series mostly up to 45.8 µM
# Procedure, shortened: as §1
# [5] = Quantitative High-Throughput drug screen in 47 multiple myeloma cell lines against the NCATS MIPE library collection: H1112_PLB cell viability assay (AID 1918967; also: nearly all actives have a fitted effect of over 30% in size; also: potency is read from the fitted curve at half-maximal effect); conditions: H1112 myeloma cells viability, ATP luminescence, 48 h; series mostly up to 45.8 µM
# Procedure, shortened: as §1
# [6] = Quantitative High-Throughput drug screen in 47 multiple myeloma cell lines against the NCATS MIPE library collection: Karpas25_ECACC cell viability assay (AID 1918968; also: nearly all actives have a fitted effect of over 35% in size; also: potency is read from the fitted curve at half-maximal effect); conditions: Karpas25 myeloma viability, CellTiter-Glo ATP, 48 h; series mostly up to 45.8 µM
# Procedure, shortened: as §1
# [7] = Quantitative High-Throughput drug screen in 47 multiple myeloma cell lines against the NCATS MIPE library collection: FR4_PLB cell viability assay (AID 1918924; also: nearly all actives have a fitted effect of over 35% in size); conditions: FR4_PLB myeloma cells viability, CellTiter-Glo ATP, 48 h; series mostly up to 45.8 µM
# Procedure, shortened: (§3)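 We plated 500 myeloma cells per well, pinned in MIPE 4.0 compounds, and incubated for 48 hours at 37C. ATP was then quantified with CellTiter-Glo, with DMSO and media-only wells defining 100% and 0%.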
# [8] = Quantitative High-Throughput drug screen in 47 multiple myeloma cell lines against the NCATS MIPE library collection: JIM3_ECACC cell viability assay (AID 1918963; also: nearly all actives have a fitted effect of over 35% in size; also: potency is read from the fitted curve at half-maximal effect); conditions: JIM3 myeloma viability, CellTiter-Glo ATP, 48 h; series mostly up to 45.8 µM
# Procedure, shortened: as §3
# [9] = Quantitative High-Throughput drug screen in 47 multiple myeloma cell lines against the NCATS MIPE library collection: INA6_PLB cell viability assay (AID 1918965; also: nearly all actives have a fitted effect of over 55% in size; also: potency is read from the fitted curve at half-maximal effect); conditions: INA6 myeloma viability, CellTiter-Glo ATP luminescence, 48 h; series mostly up to 45.8 µM
# Procedure, shortened: (§4)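 Viability readout: CellTiter-Glo luminescence following 5 min room-temperature incubation with reagent. Prior exposure: 48 h, 37C, humidified 5% CO2, 500 cells per well.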
# [10] = Quantitative High-Throughput drug screen in 47 multiple myeloma cell lines against the NCATS MIPE library collection: Karpas417_ECACC cell viability assay (AID 1918961); conditions: Karpas417 myeloma viability, CellTiter-Glo ATP luminescence, 48 h; viability (% of DMSO): at 45.8 µM (top of the series); also: potency is read from the fitted curve at half-maximal effect
# Procedure, shortened: as §4
# [11] = Quantitative High-Throughput drug screen in 47 multiple myeloma cell lines against the NCATS MIPE library collection: AMO1_DSMZ cell viability assay (AID 1918927; also: nearly all actives have a fitted effect of over 30% in size; also: potency is read from the fitted curve at half-maximal effect); conditions: AMO1 myeloma cells viability, CellTiter-Glo ATP luminescence, 48 h; series mostly up to 45.8 µM
# Procedure, shortened: as §1
# [12] = Quantitative High-Throughput drug screen in 47 multiple myeloma cell lines against the NCATS MIPE library collection: ARD_JJKsccE7 cell viability assay (AID 1918929; also: potency is read from the fitted curve at half-maximal effect); conditions: ARD myeloma cell line viability, CellTiter-Glo, 48 h; series mostly up to 45.8 µM
# Procedure, shortened: as §1
# [13] = Quantitative High-Throughput drug screen in 47 multiple myeloma cell lines against the NCATS MIPE library collection: Karpas620_DSMZ cell viability assay (AID 1918959); conditions: Karpas620 myeloma viability, CellTiter-Glo ATP luminescence, 48 h; series mostly up to 45.8 µM; also: nearly all actives have a fitted effect of over 30% in size
# Procedure, shortened: as §3
# [14] = Quantitative High-Throughput drug screen in 47 multiple myeloma cell lines against the NCATS MIPE library collection: Delta47_JCRB cell viability assay (AID 1918925; also: nearly all actives have a fitted effect of over 45% in size; also: potency is read from the fitted curve at half-maximal effect); conditions: Delta47 myeloma viability, CellTiter-Glo ATP, 48 h; series mostly up to 45.8 µM
# Procedure, shortened: as §1
# [15] = Quantitative High-Throughput drug screen in 47 multiple myeloma cell lines against the NCATS MIPE library collection: KHM11_PLB cell viability assay (AID 1918962); conditions: KHM11 myeloma cell viability, CellTiter-Glo ATP luminescence, 48 h; series mostly up to 45.8 µM; also: nearly all actives have a fitted effect of over 35% in size; also: potency is read from the fitted curve at half-maximal effect
# Procedure, shortened: as §3
smiles,measurement,setting,value
COc1ccc(C(=O)CC(=O)c2ccc(C(C)(C)C)cc2)cc1,Potency,[1],1.48 µM (active)
same,Potency,[2],10.5 µM (active)
same,Potency,[3],7.43 µM (active)
same,Potency,[4],0.935 µM (active)
same,Potency,[5],7.43 µM (active)
same,Potency,[6],2.35 µM (active)
Cc1nnc(NS(=O)(=O)c2ccc(N)cc2)s1,Potency,[7],inactive
same,Potency,[2],20.9 µM (active)
same,Potency,[3],1.18 µM (active)
same,Potency,[8],inactive
same,Potency,[9],9.35 µM (active)
same,Potency,[5],inactive
same,Potency,[6],8.33 µM (active)
C[C@@H](CN1CC(=O)NC(=O)C1)N1CC(=O)NC(=O)C1,Potency,[7],inactive
same,Potency,[1],inactive
same,Potency,[3],inactive
same,Potency,[10],0.0526 µM (active)
same,Potency,[8],inactive
same,Potency,[9],10.5 µM (active)
same,Potency,[4],inactive
same,Potency,[5],16.6 µM (active)
same,Potency,[6],9.35 µM (active)
CCc1cc(C(N)=S)ccn1,Potency,[1],inactive
same,Potency,[11],inactive
same,Potency,[2],inactive
same,Potency,[12],inactive
same,Potency,[13],inactive
same,Potency,[3],inactive
same,Potency,[10],inactive
same,Potency,[8],inactive
same,Potency,[5],inactive
same,Potency,[6],inactive
CC(C)(C)NC(=O)[C@H]1CC[C@H]2[C@@H]3CC[C@H]4NC(=O)C=C[C@]4(C)[C@H]3CC[C@]12C,Potency,[14],0.526 µM (active)
same,Potency,[1],0.662 µM (active)
same,Potency,[2],inactive
same,Potency,[15],1.18 µM (active)
same,Potency,[8],4.18 µM (active)
same,Potency,[5],1.18 µM (active)
same,Potency,[6],0.662 µM (active)
CC(C)OC(=O)OCOP(=O)(CO[C@H](C)Cn1cnc2c(N)ncnc21)OCOC(=O)OC(C)C,Potency,[7],inactive
same,Potency,[11],20.9 µM (active)
same,Potency,[12],23.5 µM (active)
same,Potency,[3],20.9 µM (active)
same,Potency,[8],16.6 µM (active)
same,Potency,[4],18.7 µM (active)
same,Potency,[6],14.8 µM (active)
CCn1cc(C(=O)O)c(=O)c2cc(F)c(N3CCNCC3)nc21,Potency,[14],inactive
same,Potency,[1],inactive
same,Potency,[13],inactive
same,Potency,[3],inactive
same,Potency,[8],inactive
same,Potency,[9],inactive
same,Potency,[4],inactive
same,Potency,[5],inactive
same,Potency,[6],inactive
CCOc1cc(N)c(Cl)cc1C(=O)NCC1CN(Cc2ccc(F)cc2)CCO1 (stereo unspecified),Potency,[14],inactive
same,Potency,[1],inactive
same,Potency,[2],inactive
same,Potency,[13],inactive
same,Potency,[3],inactive
same,Potency,[8],inactive
same,Potency,[4],inactive
same,Potency,[5],inactive
same,Potency,[6],inactive
CCC(=O)O[C@]1(C(=O)CCl)[C@@H](C)C[C@H]2[C@@H]3CCC4=CC(=O)C=C[C@]4(C)[C@@]3(F)[C@@H](O)C[C@@]21C,Potency,[1],inactive
same,Potency,[8],inactive
same,Potency,[5],inactive
COc1ccc2c(c1)c(CC(=O)OCC(=O)O)c(C)n2C(=O)c1ccc(Cl)cc1,Potency,[7],inactive
same,Potency,[11],inactive
same,Potency,[2],inactive
same,Potency,[3],inactive
same,Potency,[8],inactive
same,Potency,[4],inactive
same,Potency,[5],inactive
same,Potency,[6],inactive
NC(N)=NC(N)=NCCc1ccccc1,Potency,[14],9.35 µM (active)
same,Potency,[1],4.69 µM (active)
same,Potency,[2],14.8 µM (active)
same,Potency,[15],16.6 µM (active)
same,Potency,[8],4.69 µM (active)
same,Potency,[9],20.9 µM (active)
same,Potency,[6],5.26 µM (active)
CO[C@@H]1[C@@H](OC(N)=O)[C@@H](O)[C@H](Oc2ccc3c(O)c(NC(=O)c4ccc(O)c(CC=C(C)C)c4)c(=O)oc3c2C)OC1(C)C,Potency,[14],5.26 µM (active)
same,Potency,[1],5.26 µM (active)
same,Potency,[2],0.935 µM (active)
same,Potency,[15],2.64 µM (active)
same,Potency,[8],5.26 µM (active)
same,Potency,[5],inactive
same,Potency,[6],5.9 µM (active)
COCCCOc1cc(C[C@@H](C[C@H](N)[C@@H](O)C[C@H](C(=O)NCC(C)(C)C(N)=O)C(C)C)C(C)C)ccc1OC,Potency,[1],inactive
same,Potency,[11],inactive
same,Potency,[2],inactive
same,Potency,[13],inactive
same,Potency,[15],inactive
same,Potency,[8],inactive
same,Potency,[6],1.87 µM (active)
